Among the data in PubChem BioAssay AID434955 (Southern Research Specialized Biocontainment Screening …, 2010) are inhibition values, retold here.

The whole screen tested about 330,000 compounds, of which about 880 (0.27%) were called active. Inconclusive results (about 1%) are left out. The rule behind the calls is not given here. A selection follows.

The assay is described as follows: beta-lactam sensitization of Mtb H37Rv, H37Rv (AID 434955).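 Note: growth measured after seven days incubation then overnight dye step; 0% = bacteria only wells and 100% = bacteria with antibiotic.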 To be noted: M. tuberculosis H37Rv growth with meropenem, percent inhibition, at 25 µM.
Setting [1] is: measured here: primary screen without meropenem.

What is called inhibition is the change of the read-out against control, counted positive when it falls. `CCOc1ccc2ccccc2c1/C=N/NC(=O)c1c(C)cc(C)[nH]c1=O`: the inhibition is -16.1% (inactive) (stronger effect = higher value) and -1.48% under setting [1].
`O=C(NCCCCCCCCCNC(=O)C(F)(F)F)C(F)(F)F`: the inhibition (stronger effect = higher value) was 3.21% (inactive) and the inhibition under setting [1] came to 10.9%.
The corresponding values for `O=C1CC2(CC(c3ccc(Cl)cc3)=NO2)C(=O)N1c1ccccc1` (centres undefined) are -4.42% (inactive) and -1.92%.
The corresponding values for `CCCCC1(C(=O)OCC)NC(c2ccc(O)cc2)C2C(=O)N(c3ccccc3)C(=O)C21` (centres undefined) are -5.62% (inactive) and -0.56%.
Taken in the same sequence, the figures for `O=C(CCCNS(=O)(=O)c1cccc2nsnc12)NCCN1CCN(c2ccccc2F)CC1` were -11.3% (inactive) and -10.3%.
Take `CCOc1ccc(NC(=S)NC(=O)/C=C/c2ccc(OC)cc2)c([N+](=O)[O-])c1`: the inhibition by setting is: (stronger effect = higher value) -1.27% (inactive); under setting [1], 1.54%.
Taken in the same sequence, the figures for `CSc1ccccc1NC(=O)c1ccc2c(c1)CCN2S(C)(=O)=O` were -1.11% (inactive) and -0.34%.
The corresponding values for `CCOC(=O)c1c(S(=O)(=O)Nc2ccc(CN3CCC(C)CC3)cc2)c(C)n(C)c1C` are -2.23% (inactive) and 3.26%.
Taken in the same sequence, the figures for `Cc1ccc(S(=O)(=O)N2CCC(C(=O)OCC(=O)N(C)c3ccccc3)CC2)cc1C` were -8.73% (inactive) and -4.4%.
`CC(=O)NC1(c2ccc(F)cc2)CCN(C(=O)c2c(F)cccc2F)CC1`: the inhibition runs as follows: (stronger effect = higher value) 8.64% (inactive); under setting [1], 0.61%.
The corresponding values for `O=C(NCC1CCCO1)C(C(=O)c1ccccc1)n1cc(Cl)ccc1=O` (centres undefined) are 6.75% (inactive) and -1.73%.
For the compound `O=C(NCc1ccc(F)cc1)C1CCN(C(=O)Nc2ccc(F)cc2)CC1`, the inhibition reads like this: (stronger effect = higher value) -23.9% (inactive); under setting [1], -6%.
On to `CC(Nc1nc(C(F)(F)F)nc2ccccc12)c1cccs1` (centres undefined), for which the inhibition is 4.44% (inactive) (stronger effect = higher value) and 8.98% under setting [1].
Take `CCOC(=O)C1=C(CCc2ccccc2)NC(=O)NC1c1ccc2ccccc2c1` (centres undefined): the inhibition (stronger effect = higher value) is 30% (inactive) and the inhibition under setting [1] was found to be 52.5%.
Taken in the same sequence, the figures for `COc1ccccc1NC(=O)COC(=O)CNC(=O)C1CCCCC1` were -1.14% (inactive) and -2.95%.
Taken in the same sequence, the figures for `CN(C)Cc1ccccc1C1(O)c2ccccc2CSc2ccccc21` (centres undefined) were -0.96% (inactive) and 2.09%.
Take `CCN(CC)CCn1c(=S)[nH]c2ncccc2c1=O`: the inhibition reads like this: (stronger effect = higher value) -13.3% (inactive); under setting [1], -17.8%.
Taken in the same sequence, the figures for `CC(=O)Nc1ccc(N2C(=O)CC(Sc3nccc(C)n3)C2=O)cc1` (centres undefined) were -4.91% (inactive) and -1.37%.
Taken in the same sequence, the figures for `CCOc1ccc(CNC(=O)CCC(=O)N2CCSc3ccccc32)cc1` were -9.71% (inactive) and -7.82%.
The corresponding values for `O=C(CCc1nc(-c2ccccc2)no1)Nc1cccc(C(=O)NC2CC2)c1` are 1.26% (inactive) and 4.5%.
On to `COc1ccc(/C=N/n2c(C)cc(C)cc2=O)cc1`, for which the inhibition is 3.19% (inactive) (stronger effect = higher value) and -1.76% under setting [1].
Taken in the same sequence, the figures for `COC(=O)c1ccc(NS(=O)(=O)c2cc3c4c(c2)C(C)C(=O)N4CCC3)cc1` (centres undefined) were -8.75% (inactive) and -4.77%.
